We go through 26 molecules from PubChem BioAssay AID620 (Sanford-Burnham Center for Chemical Genomics, 2007).

The whole screen tested about 87,000 compounds, of which about 360 (0.41%) were called active. Many of the other results were omitted from the sample, so actives are more common in it than they were. A number with no mark means an inactive call. Rule as the data show it: active = cytotoxicity above about 50%; inactive = the rest.

The experiment can be described thus: cytotoxicity in HT1080 fibrosarcoma cells, cell-based, fluorescence readout (AID 620).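 Also: cells exposed to compound overnight then 4 h with Alamar Blue; 0% = vehicle DMSO and 100% = killing control.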 The note with it: HT1080 viability, at 10 µM, active compounds read high.
For the molecule `Cc1ccsc1C(=O)N1CC(=O)Nc2ccccc21`, the cytotoxicity was -1.3%. With `Cc1ccc2[nH]c(=O)c(-c3nc4cc(C)ccn4c3NCc3ccco3)cc2c1` the figure was -1.5%; with `COC(=O)CNC(=O)[C@@]1(C)C=C[C@@H](Cc2ccccc2)N1C(=O)OC`, 89.9% (active); with `Cc1ccc(OCc2nn3c(-c4n[nH]c5c4CCC5)nnc3s2)cc1`, 3.7%.

Turning to `CCOc1ccc(-c2nnc3n2N=C(c2ccc(OC)cc2)CS3)cc1`, the cytotoxicity was 11.5%.

For `CCCC(=O)c1c(NC(C)C)cc(C)oc1=O`, the cytotoxicity was -2.5%. With `Cc1ccccc1NS(=O)(=O)c1ccc(N2CCCC2=O)cc1` the figure was 56.7% (active); with `O=C(NCC(c1ccc(F)cc1)N1CCOCC1)c1ccc(Br)o1` (stereo unspecified), -5.4%; with `Cc1cccc(N(C(=O)Nc2ccccc2)C2=NCC(C)S2)c1` (stereo unspecified), -2.6%. With `Nc1cccc(-c2nc3ccccc3[nH]2)c1` the figure was -3.9%. In the case of `COC(=O)c1ccc(Cl)c(NS(=O)(=O)c2ccc3c(c2)OCCO3)c1` it was 35.5%.

For `CCCCCCCCCC(=O)OCC(O)CO` (stereo unspecified), the cytotoxicity was -10.7%.

For `COc1ccc(-c2nc(-c3ccccc3)c(-c3cc([N+](=O)[O-])ccc3C)[nH]2)cc1O`, the cytotoxicity is 10.8%. In the case of `CCOC(=O)N1CCN(C(=O)c2cnsn2)CC1` it was -5.1%; in that of `O=C(Nc1nc(-c2cc(Cl)sc2Cl)cs1)c1cccs1`, -0.1%. Turning to `CN1CC[n+]2c(CN3C(=O)c4ccccc4C3=O)csc21`, the cytotoxicity was 15.5%. In the case of `COc1cccc(-n2c(SC)nnc2-c2c[nH]c3ccccc23)c1` it was 6.9%.

`COc1ccccc1C1CC(=O)Nc2cc3c(cc21)OCCO3` (stereo unspecified): the cytotoxicity was 52.2% (active). With `COc1ccc(-n2c3c(cc(C(=O)Nc4ccc(C)cc4)c2=O)C(=O)CCC3)cc1` the figure was 14.6%; with `CC(C)CNC(=O)C1CCN(c2ccc(S(=O)(=O)N3CCOCC3)cc2Cl)CC1`, -20.4%.

For `CCCCCn1c(=O)[nH]c2cc(C(=O)NCCCN3CCCCC3)ccc2c1=O`, the cytotoxicity was -6%.

Take `O=c1cc(N2CCN(Cc3ccccc3)CC2)[nH]c(=O)n1-c1cccc(C(F)(F)F)c1`: the cytotoxicity was 12.7%. With `CC[C@H]1CN2CCc3cc(OC)c(OC)cc3[C@@H]2C[C@@H]1C[C@H]1NCCc2cc(OC)c(OC)cc21` the figure was 78.8% (active).

For the molecule `Cc1ccc(-c2csc3ncn(/N=C/N(C)C)c(=O)c23)o1`, the cytotoxicity is 1.3%. With `CCCOc1ccc2ccccc2c1/C=N/n1c(C)nnc1-n1nc(C)cc1C` the figure was 61.6% (active); with `Nc1ccc(C(=O)N2CCCC2)cc1`, 13%.
